Data from PubChem BioAssay (NCATS).
Inconclusive results are not listed. Calls of active or inactive are those of the source. The call rests on the fitted dose curve; in most records, active means well fitted cell-killing curve with a large enough effect; inconclusive means small, poorly fitted or top-dose-only effect; inactive means flat fitted curve, though single readings scatter.

Key:
[1] = Cell Viability - LYMP2-017 (AID 972); conditions: LYMP2-017 lymphoblastoid cell viability;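 further: cells exposed to compound for 24 hours at 37 °C; nearly all actives have a fitted effect of over 55% in size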
Outline: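 Luminescent ATP read-out (CellTiter-Glo, 30 min RT) reports viable cell number. Cells: human lymphoblastoid line, 2500 per well, 5 hr preincubation, 24 hr compound exposure at 37 C. AC50 is derived from qHTS concentration-response data using the standard Hill model.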

[2] = Cell Viability - LYMP2-019 (AID 973); conditions: LYMP2-019 lymphoblastoid cell line viability; further: nearly all actives have a fitted effect of over 55% in size
Outline: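 qHTS, 1536-well; 2500 cells/well; 5 hr pre-incubation, 24 hr compound exposure, 37 C; CellTiter-Glo added, 30 min RT; luminescence read; AC50 via standard Hill equation.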

[3] = Cell Viability - LYMP2-021 (AID 974); conditions: LYMP2-021 lymphoblastoid cells viability;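 further: compound exposure lasts 24 hours at 37 °C; nearly all actives have a fitted effect of over 55% in size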
Outline: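 ATP luminescence (CellTiter-Glo, 30 min RT) after 24 h compound exposure at 37 C; 2500 human lymphoblastoid cells/well, 5 h settle beforehand. Cytotoxicity = concentration-dependent ATP drop, AC50 by Hill fit.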

[4] = Cell Viability - LYMP2-023 (AID 975); conditions: LYMP2-023 lymphoblastoid cell viability;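 further: cells exposed to compound for 24 hours at 37 °C; nearly all actives have a fitted effect of over 55% in size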
Outline: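 CellTiter-Glo luminescence after 30 min at room temperature; decrease in intracellular ATP reflects toxicity. Cells: human lymphoblastoid line, 2500/well, 24 hr compound exposure at 37 C. AC50 fitted to standard Hill equation from concentration-response.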

[5] = Cell Viability - LYMP2-025 (AID 976); conditions: LYMP2-025 lymphoblastoid cell viability
Outline: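 CellTiter-Glo luminescence (cellular ATP) after 24 h compound exposure at 37 C; LYMP2-025 human lymphoblastoid cells, 2500/well, complete medium. Tetraoctylammonium bromide positive control. AC50 by Hill equation fit of qHTS concentration-response.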

[6] = Cell Viability - LYMP2-002 (AID 977); conditions: LYMP2-002 lymphoblastoid cell viability, qHTS
Outline: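 In this qHTS viability screen, 2500 human lymphoblastoid cells per well receive compound for 24 hr at 37 C, and luciferase-based ATP luminescence gives the viability signal. Tetraoctylammonium bromide serves as positive control.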

[7] = Cell Viability - LYMP2-006 (AID 978); conditions: LYMP2-006 lymphoblastoid cell viability, qHTS;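 further: cells exposed to compound for 24 hours; nearly all actives have a fitted effect of over 60% in size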
Outline: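 Concentration-dependent loss of intracellular ATP in a human lymphoblastoid line after 24 hr treatment at 37 C was measured by CellTiter-Glo luminescence, with AC50 values obtained from standard Hill-equation modelling.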

[8] = Cell Viability - LYMP2-007 (AID 979); conditions: LYMP2-007 lymphoblastoid cell viability;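 further: cells exposed to compound for 24 h before reading; nearly all actives have a fitted effect of over 60% in size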
Outline: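 qHTS cytotoxicity: 2500 cells/well, 5 hr 37 C settle, compound 24 hr 37 C, CellTiter-Glo 30 min RT, luminescence. Decrease in ATP = toxicity. AC50 by standard Hill equation; tetraoctylammonium bromide positive control.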

[9] = Cell Viability - LYMP2-008 (AID 980); conditions: LYMP2-008 lymphoblastoid cell viability, qHTS; further: nearly all actives have a fitted effect of over 60% in size
Outline: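 Luminescent ATP read-out (CellTiter-Glo, 30 min RT) after 24 hr compound exposure at 37 C of human lymphoblastoid cells in complete medium. Decrease in ATP taken as cytotoxicity; AC50 derived by standard Hill fit of qHTS concentration-response data.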

[10] = Cell Viability - LYMP2-010 (AID 981); conditions: LYMP2-010 lymphoblastoid cell viability, qHTS
Outline: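 qHTS cytotoxicity, 1536-well: 2500 cells/well, 5 hr settle, 24 hr compound at 37 C, CellTiter-Glo 30 min RT, luminescence read. Decrease in ATP = toxicity; AC50 via standard Hill equation. Positive control tetraoctylammonium bromide.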

[11] = Cell Viability - LYMP2-012 (AID 982); conditions: LYMP2-012 lymphoblastoid cell viability qHTS
[12] = Cell Viability - LYMP2-014 (AID 983); conditions: LYMP2-014 lymphoblastoid cells, viability qHTS; further: nearly all actives have a fitted effect of over 50% in size
Outline: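 2500 cells/well, 5 hr 37 C; cpd 24 hr 37 C, complete medium; CellTiter-Glo 30 min RT, luminescence; ATP loss = toxicity; AC50 via Hill eqn; tetraoctylammonium bromide positive control.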

[13] = Cell Viability - LYMP2-016 (AID 984); conditions: LYMP2-016 lymphoblastoid cell viability, qHTS
Outline: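 Acute toxicity in a Coriell human lymphoblastoid line is scored as loss of intracellular ATP over 24 h of treatment in complete medium. CellTiter-Glo signal is fitted across concentrations with the Hill equation to give AC50.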

[14] = Cell Viability - LYMP2-018 (AID 985); conditions: LYMP2-018 lymphoblastoid cells, viability (qHTS); further: nearly all actives have a fitted effect of over 50% in size
Outline: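 2500 cells/well; 5 hr 37 C; cmpd 24 hr 37 C, complete medium; CellTiter-Glo 30 min RT; luminescence. Tetraoctylammonium bromide positive control. AC50 via Hill fit.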

[15] = Cell Viability - LYMP2-020 (AID 986); further: nearly all actives have a fitted effect of over 55% in size
Outline: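 qHTS, 2500 cells/well; 5 hr then 24 hr compound exposure, 37 C; CellTiter-Glo luminescence after 30 min RT; ATP decrease taken as cytotoxicity; AC50 via Hill equation; tetraoctylammonium bromide positive control.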

[16] = Cell Viability - LYMP2-022 (AID 987); conditions: LYMP2-022 lymphoblastoid cell viability; further: nearly all actives have a fitted effect of over 55% in size
Outline: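 Luminescent ATP read-out (CellTiter-Glo, 30 min, RT) after 24 hr, 37 C compound exposure of 2500 human lymphoblastoid cells/well in complete medium. Cytotoxicity taken as concentration-dependent ATP loss; AC50 from standard Hill equation.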

[17] = Cell Viability - LYMP2-024 (AID 988); conditions: LYMP2-024 lymphoblastoid cell viability; further: nearly all actives have a fitted effect of over 60% in size
Outline: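 ATP-based luminescence (CellTiter-Glo, 30 min RT) after 24 h compound exposure at 37 C of 2500 lymphoblastoid cells/well; decrease in ATP taken as cytotoxicity. qHTS concentration-response fitted to standard Hill equation for AC50.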

[18] = Cell Viability - LYMP2-026 (AID 989); conditions: LYMP2-026 lymphoblastoid cell viability, qHTS; further: nearly all actives have a fitted effect of over 50% in size
Outline: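 qHTS cytotoxicity: 2500 cells/well, 5 hr 37 C, compound 24 hr 37 C, CellTiter-Glo 30 min RT, luminescence. Tetraoctylammonium bromide positive control. AC50 via standard Hill fit.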

[19] = Cell Viability - LYMP1-002 - Assay at 24 hr (AID 993); conditions: LYMP1-002 lymphoblastoid cells viability
Outline: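 CellTiter-Glo luminescence (intracellular ATP) after 24 h compound exposure, 37 C, in LYMP1-002 human lymphoblastoid cells; decreased ATP taken as cytotoxicity. AC50 from standard Hill fit of concentration-response curves.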

[20] = Cell Viability - LYMP1-002 - Assay at 40 hr (AID 994); conditions: LYMP1-002 lymphoblastoid cell viability; further: nearly all actives have a fitted effect of over 60% in size
Outline: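 qHTS cytotoxicity; 2500 cells/well, 5 hr 37 C settle, compound 40 hr 37 C. CellTiter-Glo, 30 min RT, luminescence (ATP). Concentration-response, Hill fit → AC50. Pos. ctrl tetraoctylammonium bromide.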

Measured: Potency
Potency means the concentration at half of the fitted maximal effect.

O=C1c2c(O)ccc([N+](=O)[O-])c2C(=O)c2c([N+](=O)[O-])ccc(O)c21
active: [1] 31.6 µM | [2] 39.8 µM | [3] 39.8 µM | [4] 39.8 µM | [5] 39.8 µM | [6] 39.8 µM | [7] 31.6 µM | [8] 39.8 µM | [9] 31.6 µM | [10] 31.6 µM | [11] 39.8 µM | [12] 39.8 µM | [13] 31.6 µM | [14] 39.8 µM | [15] 39.8 µM | [16] 39.8 µM | [17] 39.8 µM | [18] 39.8 µM | [19] 39.8 µM | [20] 39.8 µM
